Laboratory results: PubChem BioAssay AID1942 (Johns Hopkins Ion Channel Center, 2009)
The whole screen tested about 2,400 compounds, of which about 580 (24%) were called active. Not all results are given here. Values without a mark were called inactive.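 How the source made its calls: active means activity change at or above the mean plus 3 SD of buffer wells without dofetilide, per plate; inactive means the rest.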

Each compound was assayed against Potassium voltage-gated channel subfamily KQT member 2 (Rattus norvegicus) (UniProt O88943) (assay: rat KCNQ2 channel activation by compounds alone, confirmation, counter-screen for hERG block protector project, cell-based, CHO, FluxOR thallium flux (AID 1942;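 further: normalized value minus buffer-control mean plus three SD of buffer wells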)). Conditions: CHO-KCNQ2 cells, FluxOR thallium flux fluorescence; at 10 µM; stronger effect = higher value.
Sequence of Potassium voltage-gated channel subfamily KQT member 2 (Rattus norvegicus) (O88943 whole entry, looked up): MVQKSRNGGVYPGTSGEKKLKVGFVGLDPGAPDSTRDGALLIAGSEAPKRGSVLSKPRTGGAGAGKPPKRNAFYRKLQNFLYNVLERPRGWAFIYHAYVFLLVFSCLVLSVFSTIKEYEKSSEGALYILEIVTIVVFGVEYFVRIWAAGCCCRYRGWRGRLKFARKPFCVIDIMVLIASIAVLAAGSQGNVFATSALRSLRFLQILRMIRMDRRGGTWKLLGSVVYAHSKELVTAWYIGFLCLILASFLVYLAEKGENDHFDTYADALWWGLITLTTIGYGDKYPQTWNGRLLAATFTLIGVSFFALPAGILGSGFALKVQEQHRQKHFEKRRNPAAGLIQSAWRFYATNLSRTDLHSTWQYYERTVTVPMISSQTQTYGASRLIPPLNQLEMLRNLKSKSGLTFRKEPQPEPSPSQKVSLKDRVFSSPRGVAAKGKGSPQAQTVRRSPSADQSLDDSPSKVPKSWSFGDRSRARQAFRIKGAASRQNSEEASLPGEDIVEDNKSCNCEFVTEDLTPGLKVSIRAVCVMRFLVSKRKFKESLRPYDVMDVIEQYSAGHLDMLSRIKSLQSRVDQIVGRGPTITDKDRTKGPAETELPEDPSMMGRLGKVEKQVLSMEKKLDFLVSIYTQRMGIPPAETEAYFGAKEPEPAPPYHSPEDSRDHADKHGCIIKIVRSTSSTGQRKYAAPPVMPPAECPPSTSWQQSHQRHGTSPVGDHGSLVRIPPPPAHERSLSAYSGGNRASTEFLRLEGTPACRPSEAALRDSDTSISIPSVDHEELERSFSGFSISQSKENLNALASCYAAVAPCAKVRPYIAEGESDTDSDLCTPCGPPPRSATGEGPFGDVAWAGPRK
Compound `C=CCOc1ccccc1/C=c1\sc2nc(=O)c(C)nn2c1=O` has an activity change, less the hit threshold of -17.3%. `Cc1ccc(C)c(NC(=O)CCN2C(=O)[C@@H]3Cc4ccccc4CN3C2=O)c1` was tested, and the activity change, less the hit threshold was -23.4%. Compound `CCCOc1ccc(C(=O)N(CC(C)C)c2c(N)n(Cc3ccccc3)c(=O)[nH]c2=O)cc1` has an activity change, less the hit threshold of -17.9%. In the case of `C=CCN(CC=C)C(=S)NC(=O)c1ccc(C)c(Br)c1`, the activity change, less the hit threshold is reported as 135% (active). `CN1N=C(C(=O)N2CCc3c([nH]c4ccccc34)C2c2c(F)cccc2Cl)CCC1=O` (configuration not stated) was tested, and the activity change, less the hit threshold was -22.4%. `O=C(c1cccs1)N1CCN=C1SCc1ccccc1` gave an activity change, less the hit threshold of -22.6%. In the case of `S=c1[nH]nc(-c2cccs2)n1/N=C/c1c(Cl)cccc1Cl`, the activity change, less the hit threshold is reported as 13.1% (active). Compound `N#CCCn1cc(/C=N/NC(=O)c2ccncc2)c(-c2ccc(F)cc2)n1` has an activity change, less the hit threshold of -4.3%. `O=C(CCc1ccccc1)Nc1nccs1` was tested, and the activity change, less the hit threshold was -23.4%. Compound `O=C(COC(=O)c1ccc(Br)o1)NC1CCCCC1` has an activity change, less the hit threshold of -6%. For `O=C(CSc1nnc(NC(=O)c2ccc(S(=O)(=O)N3CCOCC3)cc2)s1)Nc1ccccc1C(F)(F)F`, the activity change, less the hit threshold was -15.6%. Work on `Cc1ccc(CNC(=O)CN2C(C)CCCC2C)cc1` (configuration not stated) yielded an activity change, less the hit threshold of -17%. Compound `C/C(=N\NC(=O)COc1ccc(C)cc1C(C)C)c1ccc(-n2ccnc2)cc1` has an activity change, less the hit threshold of -22.3%. Work on `C=C(C)Cc1c(C)nc(-c2ccccc2)[nH]c1=O` yielded an activity change, less the hit threshold of -12.3%. `Clc1ccc(Nc2nc3cccnc3s2)cc1` showed an activity change, less the hit threshold of -20.7%. For `CC(C)=CC(=O)OCC(=O)Nc1ccc(SC(F)F)cc1`, the activity change, less the hit threshold was -15.7%. With `COc1ccc(CNC(=O)C(=O)c2cn(CC(=O)N3CCCC3)c3ccccc23)cc1` the activity change, less the hit threshold was -11.5%. Work on `O=C1C=C(Nc2cccc3cccnc23)c2ccccc2C1=O` yielded an activity change, less the hit threshold of -8.1%. Compound `O=C(O)c1cc(-c2cccc([N+](=O)[O-])c2)n[nH]1` has an activity change, less the hit threshold of -19.6%. For `Cc1cc(C)nc(SCc2nnc(SCC(=O)Nc3nc(-c4ccccc4)cs3)n2-c2ccccc2)n1`, the activity change, less the hit threshold was -11%. Work on `O=C(CCl)NCCN1C(=O)S/C(=C\c2cccnc2)C1=O` yielded an activity change, less the hit threshold of -19%. `CN(CCc1ccccn1)C(=O)CCC1CCCN(C(=O)c2ccsc2)C1` (configuration not stated) gave an activity change, less the hit threshold of -13.1%. Compound `Cc1ccc2c(c1)c1c(n2CC(O)Cn2nc(C)c(Br)c2C)CCCC1` (configuration not stated) has an activity change, less the hit threshold of -17.5%. Compound `C=CCN(c1ccccc1)S(=O)(=O)c1cccc(C(=O)Nc2nnc(SCC)s2)c1` has an activity change, less the hit threshold of -20.2%. `Cc1cccc(/C=N/Nc2ccc3ccccc3n2)c1` was tested, and the activity change, less the hit threshold was -14.1%. Compound `Cc1cc(=O)oc2cc(OCC(=O)OCC(=O)NC(C)C)ccc12` has an activity change, less the hit threshold of -16.8%. Work on `C=C(C)CSc1nc(N)cc(=O)[nH]1` yielded an activity change, less the hit threshold of -12%. With `COC(=O)c1sc(NC(=S)NC(=O)c2ccccc2F)nc1C` the activity change, less the hit threshold was 11.7% (active). Work on `CC1(OC(=O)c2ccc(Cl)nc2)C(=O)C=C2C=C(c3ccc(C#N)cc3)OC=C2C1=O` (configuration not stated) yielded an activity change, less the hit threshold of -15.2%. With `O=C(NC1CCCCC1)c1ccc(COCC(F)(F)F)o1` the activity change, less the hit threshold was -5%. In the case of `O=C(COc1ccc2c3c(c(=O)oc2c1)CCC3)NCC1CCC(C(=O)O)CC1` (configuration not stated), the activity change, less the hit threshold is reported as -17.1%. `COc1cc(/C=N/n2cnc3scc(-c4cccs4)c3c2=O)cc(OC)c1OC` showed an activity change, less the hit threshold of -21%. For `Cc1ccc(-c2csc(=S)[nH]2)cc1`, the activity change, less the hit threshold was 83.7% (active). Work on `CCCCCCc1c(O)nc(SCC(=O)O)[nH]c1=O` yielded an activity change, less the hit threshold of -23.9%. For `O=C(O)CCCCn1c(SCc2ccccc2Cl)nc2ccsc2c1=O`, the activity change, less the hit threshold was -5.9%. `CC1Cc2ccccc2N1C(=S)NC(=O)C1(C)CC1(Cl)Cl` (configuration not stated) was tested, and the activity change, less the hit threshold was 38.1% (active). With `CCCCn1c(N)c(C(=S)NC(=O)CC(C)(C)C)c(=O)n(C)c1=O` the activity change, less the hit threshold was 9.2% (active). Work on `O=C(Cn1cncn1)c1ccccc1Br` yielded an activity change, less the hit threshold of -24%. With `O=C(COc1ccc(S(=O)(=O)NCc2ccccc2)cc1Cl)NCC1CCCO1` (configuration not stated) the activity change, less the hit threshold was -14.4%. For `O=C1N2CCSC2=NC1(NS(=O)(=O)c1ccccc1)C(F)(F)F` (configuration not stated), the activity change, less the hit threshold was -12%. With `CCOC(=O)C1CCCCN1Cc1ccc(F)cc1` (configuration not stated) the activity change, less the hit threshold was 4.5% (active). For `COC(=O)c1ccc(NC(=S)NC(=O)c2cc(-c3ccccc3)nc3ccccc23)cc1`, the activity change, less the hit threshold was 1.1% (active). `O=C(NNc1c(F)c(F)cc(F)c1F)c1cc2ccccc2oc1=O` was tested, and the activity change, less the hit threshold was -13%. `Fc1cccc(C2NN=C(c3ccccc3)S2)c1` (configuration not stated) was tested, and the activity change, less the hit threshold was -7.2%. In the case of `COc1ccc(C(=O)N(CN2CCCC2=O)c2ccc(C)cc2)cc1`, the activity change, less the hit threshold is reported as -3.9%. In the case of `CC1(C)CC2CC(C)(CN2C(=S)NC(=O)c2ccccc2Cl)C1` (configuration not stated), the activity change, less the hit threshold is reported as 23.3% (active). For `O=C1c2ccccc2C(=O)N1CCc1nc(-c2ccccn2)no1`, the activity change, less the hit threshold was -15.6%. In the case of `O=C(NC(=S)Nc1cc(C(F)(F)F)ccc1Cl)c1ccccc1`, the activity change, less the hit threshold is reported as -6.4%. `COC(=O)Oc1ccc(/C=C/C(=O)OC(C)C)cc1OC(=O)OC` was tested, and the activity change, less the hit threshold was 3% (active). `CCSc1nc2c(sc3ccccc32)c(=O)n1C(C)C` was tested, and the activity change, less the hit threshold was 30.9% (active). In the case of `c1ccc(CCCNc2ncnc3nc[nH]c23)cc1`, the activity change, less the hit threshold is reported as 30.4% (active). Compound `CCCCCCCc1c(O)nc(SCC(=O)O)[nH]c1=O` has an activity change, less the hit threshold of -8.4%. With `O=S(=O)(Nc1ccc(O)c2ccccc12)c1ccc(F)cc1` the activity change, less the hit threshold was -19.8%. With `COc1cc(OC)c(C2=NOC(C(=O)Nc3ccc4c(c3)OCO4)C2)cc1Cl` (configuration not stated) the activity change, less the hit threshold was -22.1%. In the case of `O=C(NC(=S)N1CCCc2ccccc21)c1ccc(Br)cc1`, the activity change, less the hit threshold is reported as 18.2% (active). `Cc1ccc(-n2ncc3c2CCCC3NC(=O)c2csnn2)cc1C` (configuration not stated) showed an activity change, less the hit threshold of -24.7%. In the case of `C=CCSC1=C(C#N)C(c2ccccc2)CC(=O)N1` (configuration not stated), the activity change, less the hit threshold is reported as -23.3%. `O=C(NC(=S)Nc1nc(-c2ccccc2)cs1)c1cncc(Br)c1` showed an activity change, less the hit threshold of -12.3%. Compound `COC(=O)c1c(N2C(=O)CC(Sc3ncccc3C(=O)O)C2=O)sc(C)c1C` (configuration not stated) has an activity change, less the hit threshold of -12.9%. Work on `Cc1cc(NC(=O)CSc2ccc(-c3ccc(F)cc3)nn2)no1` yielded an activity change, less the hit threshold of -18.3%. `O=C(COc1ccc(Br)cc1Cl)NC(=S)N1CCc2ccccc21` gave an activity change, less the hit threshold of -14.2%. `COC(=O)c1c(NS(=O)(=O)c2ccc3ccccc3c2)sc2c1CCCC2` gave an activity change, less the hit threshold of -15.5%. `Nc1ccc2c(c1)C(=O)C(=O)c1ccccc1-2` was tested, and the activity change, less the hit threshold was -3.9%. `CC(=O)NCCC(=O)N(C)CC1CCN(CCc2cccc(C(F)(F)F)c2)CC1` gave an activity change, less the hit threshold of -13.4%. With `CC(C)COn1c(=S)[nH]c2ccccc2c1=O` the activity change, less the hit threshold was 11.1% (active). `COC(=O)c1sccc1NC(=S)N1CC(C)CC(C)C1` (configuration not stated) was tested, and the activity change, less the hit threshold was -25%. `O=C(OCc1ccc([N+](=O)[O-])cc1)c1cc2ccccc2oc1=O` gave an activity change, less the hit threshold of -21.1%. Compound `Fc1ccccc1-c1n[nH]c(=S)n1C1CC1` has an activity change, less the hit threshold of -17.8%. `C/C(=C\C(=O)c1ccncc1)Nc1ccccc1O` was tested, and the activity change, less the hit threshold was -11.7%. With `COC(=O)C1CN(C(=O)COc2ccc(C)c(C)c2)c2ccccc2O1` (configuration not stated) the activity change, less the hit threshold was -18.1%. In the case of `Cc1ccc(NC(=O)c2ccc(CNS(=O)(=O)c3cccc(C(F)(F)F)c3)cc2)cc1`, the activity change, less the hit threshold is reported as -15.6%. For `O=C(Nn1cnnc1)c1ccncc1`, the activity change, less the hit threshold was -10.9%. For `O=C(NC(=S)N(CCc1ccccc1)CCc1ccccc1)c1ccco1`, the activity change, less the hit threshold was 36% (active). `Cc1ccc(CN2CCN(CC(=O)NC(C)c3ccc4c(c3)OCCO4)C2=O)cc1` (configuration not stated) was tested, and the activity change, less the hit threshold was 16.9% (active). In the case of `CCCOC(=S)NC(=O)c1sc2ccccc2c1Cl`, the activity change, less the hit threshold is reported as 10% (active). Compound `Cc1ccc2[nH]cc(CCNC(=O)/C=C/c3ccco3)c2c1` has an activity change, less the hit threshold of -22.5%. In the case of `O=C(NC(=S)Nc1nc2ccccc2s1)c1cccs1`, the activity change, less the hit threshold is reported as 7.1% (active). For `CC(=O)/C=C1/C(=O)Nc2ccccc21`, the activity change, less the hit threshold was -27.4%. In the case of `CCCOc1ccc(OC(=O)c2ccc(Br)o2)cc1`, the activity change, less the hit threshold is reported as 6.3% (active). `CC1c2nc3ccccc3n2C(CC(=O)NCCCN2CCOCC2)C(=O)N1Cc1ccccc1` (configuration not stated) was tested, and the activity change, less the hit threshold was -19.4%. With `CCCCc1c(O)nc(SCC(=O)O)[nH]c1=O` the activity change, less the hit threshold was -17.9%. `O=c1c2cccnc2[nH]c(=S)n1CCC1=CCCCC1` was tested, and the activity change, less the hit threshold was 48.1% (active). In the case of `COc1ccc(C(=O)CC(=O)C(=O)Nc2ccc(C)c(C)c2)cc1`, the activity change, less the hit threshold is reported as -11.4%. With `CCN(CC)CCOC(=O)C(c1ccccc1)c1ccccc1` the activity change, less the hit threshold was -11.4%. In the case of `O=C(NCc1cccc(Cl)c1)c1ccncc1`, the activity change, less the hit threshold is reported as -23.6%. With `CCn1c(=S)[nH]c2sc3c(c2c1=O)CCCCC3` the activity change, less the hit threshold was 97.9% (active). With `CCOc1ccc(-c2c(=O)n(O)c3ccccc3[n+]2[O-])cc1` the activity change, less the hit threshold was 52% (active). For `C#CCN1C(=O)S/C(=C\c2ccc(-c3ccc(C(=O)O)cc3C)o2)C1=O`, the activity change, less the hit threshold was -20.3%. `Cc1ccc(C(=O)Sc2cccccc2=O)cc1` was tested, and the activity change, less the hit threshold was 78.4% (active). Compound `CC(=O)Nc1ccccc1NC(=O)C/C(C)=N/NC(=O)c1ccc([N+](=O)[O-])c(Cl)c1` has an activity change, less the hit threshold of -19%. Compound `Cc1cc(C(F)(F)F)n(-c2ccc(N)cc2)n1` has an activity change, less the hit threshold of -13.2%. `CCCn1c(SCC(=O)Nc2nc(-c3ccc(OC)cc3)cs2)nc2c1c(=O)n(C)c(=O)n2C` gave an activity change, less the hit threshold of -16.4%. `Cc1occc1C(=O)NNC(=S)NC(=O)COc1ccc(Cl)cc1Cl` was tested, and the activity change, less the hit threshold was 64.9% (active). `CC(C)Sc1nc2ccccc2n2cnnc12` gave an activity change, less the hit threshold of -12.8%. In the case of `Cn1c(=O)c(-c2cc(=O)[nH][nH]2)c(O)c2ccccc21`, the activity change, less the hit threshold is reported as -13.7%. `Cc1ccccc1-c1nnn(CC(=O)NCc2ccc3c(c2)OCO3)n1` showed an activity change, less the hit threshold of -24.5%. `CCOC(=O)C1=C(C)NC(=O)NC1c1cccc(OC)c1OCc1ccccc1Cl` (configuration not stated) gave an activity change, less the hit threshold of -15.6%.
